The record followed here is PubChem BioAssay (NCI).

Values joined by “and” are separate entries in the source; they are usually repeats but may differ in a detail not shown here. Equal entries are not always repeated. The panel holds about 79,000 compounds, 15% with a hit somewhere; the sample as a whole holds those more often. Where a structure was tested more than once in an assay, its records may differ in their call. Active and inactive are the calls of the source. Rule as the data show it: active = growth inhibition above about 70%; inactive = the rest.

A short description of assay [1]: NCI Yeast Anticancer Drug Screen. Data for the rad50 strain (AID 155).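 Also: 0% = growth of vehicle-only cultures of the same strain.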 Conditions: S. cerevisiae rad50 strain growth inhibition, stronger effect = higher value. Summed up: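 Cells are treated with compound, grown, and their growth is then scored against vehicle-only cultures of the same repair-deficient yeast strain.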
The nature of assay [2]: NCI Yeast Anticancer Drug Screen. Data for the mec2-1 strain (AID 157). Conditions: S. cerevisiae mec2-1 strain, stronger effect = higher value. The gist of the method:
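Readout is yeast growth inhibition, normalised to vehicle-treated controls, in the mec2-1 strain exposed to compound.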

The nature of assay [3]: NCI Yeast Anticancer Drug Screen. Data for the sgs1 mgt1 strain (AID 161).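 Also: 0% = growth of cultures given vehicle only.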 Conditions: S. cerevisiae sgs1 mgt1 strain, stronger effect = higher value. Summed up: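 Percent growth inhibition was derived by comparing compound-exposed mutant yeast with vehicle-exposed cultures. The strain carries alterations in DNA damage repair.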
Assay [4] in a line: NCI Yeast Anticancer Drug Screen. Data for the cln2 rad14 strain (AID 165).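 Also: 0% = growth equal to vehicle treated cultures.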 Conditions: S. cerevisiae cln2 rad14 strain, stronger effect = higher value. Summed up: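 Relative to vehicle controls, growth inhibition of compound-treated cln2 rad14 yeast was recorded.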
The nature of assay [5]: NCI Yeast Anticancer Drug Screen. Data for the bub3 strain (AID 167). The following applies: S. cerevisiae bub3 mutant strain, stronger effect = higher value. Summed up:
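Part of a panel of yeast mutants defective in DNA damage repair or cell cycle regulation. Each strain is grown with compound, and inhibition is calculated relative to solvent-treated cultures.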

Assay [6] can be described thus: NCI Yeast Anticancer Drug Screen. Data for the mlh1 rad18 strain (AID 175). Conditions: S. cerevisiae mlh1 rad18 strain growth inhibition, stronger effect = higher value. Summed up:
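Test agents were incubated with a yeast strain of defined genotype (DNA damage repair defect). Inhibition of growth was derived by comparison with vehicle-exposed cultures.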

Setting [7] is: at 5.0 µM (retest, dose inferred, filed as 0.5).
Where [8] appears, read: at 50.0 µM (retest, dose inferred, filed as 5.0).

Turning to `CN1CCN(c2ccc([N+](=O)[O-])c3no[n+]([O-])c23)CC1`, the growth inhibition was 96% (active) and 97% (active) in assay [1] (setting [7]); 99% (active) in assay [1] (setting [8]); 99.2% (active) and 89.8% (active) in assay [1] (at 50.0 µM); 52% (inactive) and 81% (active) in assay [2] (setting [7]); 99% (active) in assay [2] (setting [8]); 97.5% (active) and 93% (active) in assay [2] (at 50.0 µM). In addition, the growth inhibition in assay [3] (setting [7]) is 82% (active) and 93% (active); in assay [3] (setting [8]), 99% (active); in assay [3] (at 50.0 µM) it was 98.8% (active) and 91.3% (active); in assay [4] (setting [7]) it was 72% (active) and 46% (inactive); in assay [4] (setting [8]), 97% (active) and 98% (active); in assay [4] (at 50.0 µM) it was 92.7% (active) and 84.6% (active). The growth inhibition in assay [5] (setting [7]) is 45% (inactive) and 65% (inactive); in assay [5] (setting [8]), 99% (active) and 97% (active); in assay [5] (at 50.0 µM) it was 98.2% (active) and 91.5% (active); in assay [6] (setting [7]), 94% (active) and 97% (active); in assay [6] (setting [8]), 99% (active); in assay [6] (at 50.0 µM), 94.2% (active) and 90.2% (active).

With `C/C(=N\NS(=O)(=O)c1ccc(C)cc1)C(CN1CCOCC1)C(c1ccccc1)c1c(O)c2ccccc2oc1=O` (centres undefined), the growth inhibition was 15% (inactive) in assay [1] (setting [7]); 15% (inactive) in assay [1] (setting [8]); 88.5% (active) in assay [1] (at 50.0 µM); 4% (inactive) in assay [2] (setting [7]); 4% (inactive) in assay [2] (setting [8]); 85.8% (active) in assay [2] (at 50.0 µM). Further, the growth inhibition was 15% (inactive) in assay [3] (setting [7]); 15% (inactive) in assay [3] (setting [8]); 87.4% (active) in assay [3] (at 50.0 µM); 5% (inactive) in assay [4] (setting [7]); 5% (inactive) in assay [4] (setting [8]); 89.2% (active) in assay [4] (at 50.0 µM). Besides, the growth inhibition in assay [5] (setting [7]) is 3% (inactive); in assay [5] (setting [8]), 3% (inactive); in assay [5] (at 50.0 µM), 83.7% (active); in assay [6] (setting [7]), 9% (inactive); in assay [6] (setting [8]), 9% (inactive); in assay [6] (at 50.0 µM), 87.6% (active).

On to `Cc1c(N)nc([C@H](CC(N)=O)NC[C@H](N)C(N)=O)nc1C(=O)N[C@H](C(=O)N[C@H](C)[C@@H](O)CC(=O)N[C@H](C(=O)NC(O[C@@H]1O[C@@H](C)[C@@H](N)[C@@H](O)[C@H]1O)C(O)c1nc(-c2nc(C(=O)NCCCCN)cs2)cs1)[C@@H](C)O)[C@@H](O[C@@H]1O[C@@H](CO)[C@@H](O)[C@H](O)[C@@H]1O[C@H]1O[C@H](CO)[C@@H](O)[C@H](OC(N)=O)[C@@H]1O)c1c[nH]cn1` (some centres undefined), for which the growth inhibition in assay [1] (setting [7]) is 96% (active); in assay [1] (setting [8]), 98% (active); in assay [1] (at 50.0 µM), 91.7% (active); in assay [2] (setting [7]) it was 98% (active); in assay [2] (setting [8]) it was 98% (active); in assay [2] (at 50.0 µM), 92.8% (active). Besides, the growth inhibition in assay [3] (setting [7]) was 98% (active); in assay [3] (setting [8]), 98% (active); in assay [3] (at 50.0 µM) it was 92.7% (active); in assay [4] (setting [7]) it was 96% (active); in assay [4] (setting [8]), 97% (active); in assay [4] (at 50.0 µM), 89.8% (active). The growth inhibition in assay [5] (setting [7]) was 97% (active); in assay [5] (setting [8]) it was 98% (active); in assay [5] (at 50.0 µM), 92.9% (active); in assay [6] (setting [7]) it was 94% (active); in assay [6] (setting [8]), 97% (active); in assay [6] (at 50.0 µM), 90.2% (active).

Consider `C1CC[N-]CC1.CC(=N\O)/C(C)=N/O.CC(=N\O)/C(C)=N/O.OC1[CH-]CCCC1.[Co+2]`, for which the growth inhibition in assay [1] (setting [7]) was 22% (inactive); in assay [1] (setting [8]), 20% (inactive); in assay [1] (at 50.0 µM) it was 23.9% (inactive); in assay [2] (setting [7]), 5% (inactive); in assay [2] (setting [8]), 16% (inactive); in assay [2] (at 50.0 µM), -1.95% (inactive). Also, the growth inhibition in assay [3] (setting [7]) was 28% (inactive); in assay [3] (setting [8]), 25% (inactive); in assay [3] (at 50.0 µM), 13.9% (inactive); in assay [4] (setting [7]), 17% (inactive); in assay [4] (setting [8]), 28% (inactive); in assay [4] (at 50.0 µM), 76% (active). Moreover, the growth inhibition in assay [5] (setting [7]) was 13% (inactive); in assay [5] (setting [8]), 13% (inactive); in assay [5] (at 50.0 µM), -5.4% (inactive); in assay [6] (setting [7]) it was 17% (inactive); in assay [6] (setting [8]), 35% (inactive); in assay [6] (at 50.0 µM) it was 30.9% (inactive).

Take `CN(CCO)CCO`: the growth inhibition in assay [1] (setting [7]) was 18% (inactive); in assay [1] (setting [8]), 86% (active); in assay [1] (at 50.0 µM), 6.55% (inactive) and -12.4% (inactive); in assay [2] (setting [7]), 3% (inactive); in assay [2] (setting [8]), 26% (inactive); in assay [2] (at 50.0 µM), 7.5% (inactive) and 36.6% (inactive). The growth inhibition in assay [3] (setting [7]) is 5% (inactive); in assay [3] (setting [8]), 43% (inactive); in assay [3] (at 50.0 µM) it was -0.35% (inactive) and 15.9% (inactive); in assay [4] (setting [7]), 1% (inactive); in assay [4] (setting [8]), 21% (inactive); in assay [4] (at 50.0 µM) it was -8.05% (inactive) and 58.9% (inactive). The growth inhibition in assay [5] (setting [7]) was 1% (inactive); in assay [5] (setting [8]), 6% (inactive); in assay [5] (at 50.0 µM), -9.75% (inactive) and 30.8% (inactive); in assay [6] (setting [7]), 10% (inactive); in assay [6] (setting [8]), 38% (inactive); in assay [6] (at 50.0 µM) it was -11.8% (inactive) and 21.9% (inactive).

Turning to `CCCCCCCCCCCC1CCCC(C)N1` (centres undefined), the growth inhibition in assay [1] (setting [7]) is 8% (inactive) and 28% (inactive); in assay [1] (setting [8]) it was 98% (active) and 92% (active); in assay [1] (at 50.0 µM) it was 91.1% (active) and 91.6% (active); in assay [2] (setting [7]) it was 19% (inactive) and 26% (inactive); in assay [2] (setting [8]), 98% (active) and 88% (active); in assay [2] (at 50.0 µM), 93.3% (active). In addition, the growth inhibition was 17% (inactive) and 32% (inactive) in assay [3] (setting [7]); 98% (active) and 90% (active) in assay [3] (setting [8]); 93.3% (active) and 92.5% (active) in assay [3] (at 50.0 µM); 10% (inactive) and 49% (inactive) in assay [4] (setting [7]); 94% (active) and 95% (active) in assay [4] (setting [8]); 90.5% (active) and 91% (active) in assay [4] (at 50.0 µM). For the same molecule, the growth inhibition in assay [5] (setting [7]) was 24% (inactive) and 32% (inactive); in assay [5] (setting [8]), 97% (active) and 85% (active); in assay [5] (at 50.0 µM), 91.8% (active) and 91.5% (active); in assay [6] (setting [7]), 13% (inactive) and 36% (inactive); in assay [6] (setting [8]) it was 98% (active) and 86% (active); in assay [6] (at 50.0 µM), 92.1% (active) and 91.3% (active).

Turning to `COC1OC(COC(C)=O)C(OC(C)=O)C(OC(C)=O)[CH]1[Hg][I]` (centres undefined), the growth inhibition in assay [1] (setting [7]) is 99% (active); in assay [1] (setting [8]) it was 99% (active); in assay [1] (at 50.0 µM) it was 99.2% (active); in assay [2] (setting [7]) it was 99% (active); in assay [2] (setting [8]), 99% (active); in assay [2] (at 50.0 µM), 99.6% (active). Further, the growth inhibition is 100% (active) in assay [3] (setting [7]); 100% (active) in assay [3] (setting [8]); 99.6% (active) in assay [3] (at 50.0 µM); 99% (active) in assay [4] (setting [7]); 99% (active) in assay [4] (setting [8]); 98.9% (active) in assay [4] (at 50.0 µM). In addition, the growth inhibition was 99% (active) in assay [5] (setting [7]); 99% (active) in assay [5] (setting [8]); 99.3% (active) in assay [5] (at 50.0 µM); 99% (active) in assay [6] (setting [7]); 99% (active) in assay [6] (setting [8]); 99.2% (active) in assay [6] (at 50.0 µM).

Take `O=P1(Oc2ccccc2)C(c2ccccc2)C(c2ccccc2)=NN1c1ccccc1` (centres undefined): the growth inhibition in assay [1] (setting [7]) was 29% (inactive); in assay [1] (setting [8]), 29% (inactive); in assay [1] (at 50.0 µM) it was 90.7% (active); in assay [2] (setting [7]), 12% (inactive); in assay [2] (setting [8]), 12% (inactive); in assay [2] (at 50.0 µM), 91% (active). Also, the growth inhibition in assay [3] (setting [7]) is 23% (inactive); in assay [3] (setting [8]), 23% (inactive); in assay [3] (at 50.0 µM), 89.2% (active); in assay [4] (setting [7]), 23% (inactive); in assay [4] (setting [8]) it was 23% (inactive); in assay [4] (at 50.0 µM), 90.8% (active). Further, the growth inhibition in assay [5] (setting [7]) is 5% (inactive); in assay [5] (setting [8]) it was 5% (inactive); in assay [5] (at 50.0 µM) it was 90.1% (active); in assay [6] (setting [7]), 11% (inactive); in assay [6] (setting [8]), 11% (inactive); in assay [6] (at 50.0 µM), 89.6% (active).
